Where “and” joins values, the source holds several entries; their conditions need not be identical. Identical values can stand only once. Results filed as inconclusive are left out. For some assays here: Potency and affinity values are given separately. Calls of active or inactive are those of the source. Starred links: 1 amine or outer side, 2 acyl side, 3 side chain; linkers in the order of their positions; H or OH if unused. Positions of bridges follow the written chain, without caps; N, C: chain ends. Non-standard residues stand in square brackets, D forms with d. Residues, ends and D or L forms follow the SMILES beside them. ξ: configuration not given here. *: point of attachment. ΔAla(3-NHCONH2) = NC(=O)NC=C(N)C(=O)O; X1 = NC1=NCCC(C(N[*:1])C(=O)[*:2])N1; ξβ3hOrn = NCCCC(N)CC(=O)*; Dap = NC[CH](N)C(=O)O
Key:
[1] = Ebola virus entry assay, green fluorescence channel
[2] = Ebola virus entry assay, blue channel fluorescence
[3] = Ebola virus entry assay, green fluorescence channel; remark: listed apart in the source
[4] = Ebola virus entry assay, ratio channel readout
[5] = Ebola virus entry assay, green channel fluorescence
[6] = Ebola virus entry assay, blue channel fluorescence; remark: listed apart in the source
[7] = Ebola virus entry assay, reporter ratio channel; AC50: Channel type: primary unless noted; outcome: Channel type: primary unless noted
[8] = Ebola virus entry assay, blue channel (ratio component)
[9] = qHTS Assay for Identifying Gametocytocidal Compounds (AID 743244; active = well fitted curve in the direction sought with a large enough effect;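 note: % is set by controls: 0 for no effect and ±100 for the full control effect; actives lower the fluorescent signal which means gametocytes are killed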); settings: P. falciparum 3D7 stage III-V gametocytes, alamarBlue, 72 h; max response: stronger effect = lower value
Method in brief: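 Viability read-out was resazurin reduction (alamarBlue, 24 h) measured at Ex 525/Em 598 nm. Beforehand, late-stage (III-V) 3D7 P. falciparum gametocytes at 20,000 cells/well were incubated with compound 72 h at 37C under 5% CO2.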

[10] = qHTS profiling of the MIPE4 collection as inhibitors of Plasmodium falciparum (3D7) proliferation (AID 743344);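 note: scaled between DMSO vehicle wells and 0.29 µM artemisinin as full inhibition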; settings: P. falciparum 3D7 in erythrocytes, SYBR Green DNA fluorescence, 72 h
Method in brief: (§1)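 Parasite DNA was quantified by SYBR Green I fluorescence (ex 485, em 535 nm) after overnight lysis in saponin/Triton buffer at room temperature. Cultures at 0.3% parasitemia and 2.5% hematocrit were first exposed to compound for 72 h at 37 C; signals were normalised to artemisinin (0.29 uM) and vehicle wells.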

[11] = qHTS profiling of the MIPE4 collection as inhibitors of Plasmodium falciparum (DD2) proliferation (AID 743345); settings: P. falciparum Dd2 in erythrocytes, SYBR Green DNA, 72 h
Method in brief: as §1

[12] = qHTS profiling of the MIPE4 collection as inhibitors of Plasmodium falciparum (DD2) proliferation (Rep 2) (AID 743346); settings: P. falciparum Dd2 in erythrocytes, SYBR Green DNA, 72 h
Method in brief: as §1

[13] = qHTS profiling of the MIPE4 collection as inhibitors of Plasmodium falciparum (HB3) proliferation (AID 743347);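 note: plate controls were DMSO vehicle wells for no effect and artemisinin wells for full effect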; settings: P. falciparum HB3 in erythrocytes, SYBR Green DNA, 72 h
Method in brief: as §1

[14] = Ebola virus entry assay, blue channel fluorescence; remark: listed apart in the source
[15] = Ebola virus entry assay, ratio channel
[16] = at 28.5 µM (top of the series) unless noted
[17] = at 0.217 µM (top of the series)
Throughout, for efficacy: 0% is about no effect.

O=C(O)CCCc1ccccc1
inactive: efficacy [1] -16.1% | outcome [2] | outcome [3] | outcome [4] | outcome [5] | outcome [6] | outcome [7] | outcome [8]

CC(S)C(=O)NCC(=O)O (stereo unspecified)
inactive: efficacy [1] -25.6% | outcome [2] | outcome [3] | outcome [4] | outcome [6] | outcome [7] | outcome [8]

NCC(CC(=O)O)c1ccc(Cl)cc1 (stereo unspecified)
inactive: max response [9] 0.281% and 9.05% | efficacy [1] -35.7% | outcome [2] | outcome [3] | outcome [4] | outcome [6] | outcome [7] | outcome [8]

Cc1cccc(Nc2ccncc2S(=O)(=O)NC(=O)NC(C)C)c1
inactive: efficacy [1] -34.9% | outcome [2] | outcome [3] | outcome [4] | outcome [5] | outcome [6] | outcome [7] | outcome [8]

N[C@@H]1CONC1=O
inactive: efficacy [1] -13.4% | outcome [2] | outcome [3] | outcome [4] | outcome [5] | outcome [6] | outcome [7] | outcome [8]

CC(C)CC(N(C)C)C1(c2ccc(Cl)cc2)CCC1 (stereo unspecified)
90.3%: parasite growth, % of DMSO control [10, 16]
99.9%: parasite growth remaining, % of DMSO control (lower = more inhibition) [11, 16]
137%: parasite growth, % of control (lower = inhibition) [12, 16]
105%: growth, % of control [13, 16]
inactive: max response [9] 6.63% | efficacy [1] -28.7% | outcome [2] | outcome [3] | outcome [4] | outcome [5] | outcome [6] | outcome [7] | outcome [8]

NS(=O)(=O)c1cc2c(cc1Cl)NC=NS2(=O)=O
inactive: efficacy [1] -8.1% | outcome [2] | outcome [3] | outcome [14] | outcome [5] | outcome [6] | outcome [7] | outcome [8]

Cc1cn[nH]c1
inactive: efficacy [1] -9.66% | outcome [2] | outcome [3] | outcome [4] | outcome [6] | outcome [7] | outcome [8]

CCCN(CCC)CCc1cccc2c1CC(=O)N2
inactive: efficacy [1] 29.5% | outcome [2] | outcome [3] | outcome [4] | outcome [5] | outcome [6] | outcome [7] | outcome [8]

C[C@@H](O)[C@H]1C(=O)N2C(C(=O)O)=C(S[C@@H]3CN[C@H](C(=O)N(C)C)C3)[C@H](C)[C@H]12
inactive: efficacy [1] 17.9% | outcome [2] | outcome [3] | outcome [4] | outcome [5] | outcome [6] | outcome [7] | outcome [8]

Cc1ccc(-c2nc3ccc(C)cn3c2CC(=O)N(C)C)cc1
inactive: max response [9] 7.35% | efficacy [1] -21.9% | outcome [2] | outcome [3] | outcome [4] | outcome [5] | outcome [6] | outcome [7] | outcome [8]

O=C(O)c1cn(C2CC2)c2cc(N3CCNCC3)c(F)cc2c1=O
inactive: efficacy [1] -9.16% | outcome [2] | outcome [3] | outcome [4] | outcome [5] | outcome [6] | outcome [7] | outcome [8]

NCCCC(N)CC(=O)NCC1NC(=O)C(CO)NC(=O)C(N)CNC(=O)C(C2CCN=C(N)N2)NC(=O)C(=CNC(N)=O)NC1=O (stereo not drawn) (H-[Dap]S[Dap](ξβ3hOrn)[ΔAla(3-NHCONH2)][X1]; lactam 1-C; configuration not given here)
113%: parasite growth, % of control (lower = inhibition) ([12]; at 28.5 µM (top of the series))
92.4%: parasite growth remaining, % of DMSO control (lower = more inhibition) [11, 17]
101%: parasite growth, % of DMSO control ([10]; at 28.5 µM (top of the series)) | growth, % of control [13, 17]
92.7%: parasite growth, % of DMSO control [10, 17]
121%: parasite growth, % of control (lower = inhibition) [12, 17]
86.8%: growth, % of control ([13]; at 28.5 µM (top of the series))
100%: parasite growth remaining, % of DMSO control (lower = more inhibition) ([11]; at 28.5 µM (top of the series))
inactive: efficacy [1] 13% | outcome [2] | outcome [3] | outcome [4] | outcome [5] | outcome [6] | outcome [7] | outcome [8]

CCOC(=O)[C@H](CCc1ccccc1)N[C@@H](C)C(=O)N1Cc2ccccc2C[C@H]1C(=O)O
inactive: efficacy [1] 30.9% | outcome [3] | outcome [4] | outcome [15] | outcome [5] | outcome [6] | outcome [7] | outcome [8]

Cc1[nH]cnc1CN1CCc2c(c3ccccc3n2C)C1=O
inactive: efficacy [1] -10.6% | outcome [2] | outcome [4] | outcome [14] | outcome [15] | outcome [5] | outcome [6] | outcome [7] | outcome [8]

O=C1C(=O)c2ccccc2C(O)=C1C1CCC(c2ccc(Cl)cc2)CC1 (stereo unspecified)
inactive: efficacy [1] 18.6% | outcome [2] | outcome [3] | outcome [5] | outcome [6] | outcome [7] | outcome [8]

CCN(CC)C(=S)SSC(=S)N(CC)CC
active: AC50 [14] 7.08 µM | AC50 [15] 7.94 µM and 22.4 µM | AC50 [7] 7.94 µM and 22.4 µM
inactive: efficacy [1] -47.8% | outcome [3] | outcome [4]

Cn1cc[nH]c1=S
inactive: efficacy [1] -16% | outcome [3] | outcome [14] | outcome [15] | outcome [5] | outcome [6] | outcome [7] | outcome [8]

CNCCC(Oc1ccc(C(F)(F)F)cc1)c1ccccc1 (stereo unspecified)
inactive: efficacy [1] -180% | outcome [4]
active: AC50 [2] 14.1 µM | AC50 [14] 8.91 µM | AC50 [15] 3.55 µM | AC50 [7] 3.55 µM

CCCCc1nc(Cl)c(CO)n1Cc1ccc(-c2ccccc2-c2nn[nH]n2)cc1
inactive: efficacy [1] -25.2% | outcome [3] | outcome [4] | outcome [14] | outcome [15] | outcome [5] | outcome [6] | outcome [7] | outcome [8]

Cc1ncc([N+](=O)[O-])n1CCO
inactive: efficacy [1] -56.3% | outcome [3] | outcome [4] | outcome [15] | outcome [5] | outcome [7]

CC[C@@H](CO)NC(=O)[C@@H]1C=C2c3cccc4[nH]cc(c34)C[C@H]2N(C)C1
inactive: efficacy [1] -16.2% | outcome [5]
active: AC50 [14] 7.94 µM | AC50 [15] 10 µM | AC50 [7] 10 µM

Cc1ccc(S(=O)(=O)NC(=O)NN2CCCCCC2)cc1
inactive: efficacy [1] -42.6% | outcome [3] | outcome [4] | outcome [15] | outcome [5] | outcome [7] | outcome [8]

O=c1[nH]cnc2c1ncn2[C@H]1CC[C@@H](CO)O1
inactive: efficacy [1] -19.1% | outcome [3] | outcome [5] | outcome [6] | outcome [7] | outcome [8]

O=[N+]([O-])c1ccc(O)c2ncccc12
inactive: efficacy [1] -18.6% | outcome [5]
active: AC50 [14] 31.6 µM | AC50 [15] 28.2 µM | AC50 [7] 28.2 µM

CC(C)c1nc(CN(C)C(=O)N[C@H](C(=O)N[C@@H](Cc2ccccc2)C[C@H](O)[C@H](Cc2ccccc2)NC(=O)OCc2cncs2)C(C)C)cs1
active: AC50 [15] 22.4 µM | AC50 [7] 22.4 µM
inactive: efficacy [1] 31.8% | outcome [3] | outcome [4] | outcome [14] | outcome [6] | outcome [8]

CC1=C(C(=O)O)N2C(=O)[C@@H](NC(=O)[C@H](N)c3ccc(O)cc3)[C@H]2SC1
inactive: efficacy [1] -8.88% | outcome [3] | outcome [4] | outcome [14] | outcome [15] | outcome [5] | outcome [6] | outcome [7] | outcome [8]

CCN1/C(=C/C=C/c2sc3ccccc3[n+]2CC)Sc2ccccc21
inactive: efficacy [1] 26.7% | outcome [14] | outcome [15] | outcome [5] | outcome [7]

CCCCc1oc2ccccc2c1C(=O)c1cc(I)c(OCCN(CC)CC)c(I)c1
inactive: efficacy [1] 105% | outcome [3]
active: AC50 [14] 3.55 µM | AC50 [15] 2.82 µM | AC50 [7] 2.82 µM

COc1ccccc1OCCNCC(O)COc1cccc2[nH]c3ccccc3c12 (stereo unspecified)
active: AC50 [2] 11.2 µM | AC50 [15] 2.24 µM | AC50 [7] 2.24 µM
inactive: efficacy [1] 67.7% | outcome [4]

O=C1CCC(N2C(=O)c3ccccc3C2=O)C(=O)N1 (stereo unspecified)
inactive: efficacy [1] -16.4% | outcome [3] | outcome [4] | outcome [14] | outcome [15] | outcome [5] | outcome [6] | outcome [7] | outcome [8]

CN[C@H]1CC[C@@H](c2ccc(Cl)c(Cl)c2)c2ccccc21
inactive: efficacy [1] -213% | outcome [3]
active: AC50 [14] 2 µM | AC50 [15] 1.58 µM | AC50 [7] 1.58 µM

CCC[C@H](N[C@@H](C)C(=O)N1[C@H](C(=O)O)C[C@@H]2CCCC[C@@H]21)C(=O)OCC
inactive: efficacy [1] -25% | outcome [3] | outcome [14] | outcome [15] | outcome [5] | outcome [6] | outcome [7] | outcome [8]

Cc1ccccc1C(=O)Nc1ccc(C(=O)N2CCCC(O)c3cc(Cl)ccc32)c(C)c1 (stereo unspecified)
active: AC50 [14] 25.1 µM | AC50 [15] 25.1 µM | AC50 [7] 25.1 µM
inactive: efficacy [1] 54.1% | outcome [2] | outcome [4]

Cc1ccc(S(=O)(=O)N[C@@H](CCCCN)C(=O)CCl)cc1
active: AC50 [14] 14.1 µM | AC50 [7] 28.2 µM
inactive: efficacy [1] 32.6% | outcome [15] | outcome [5]

CC1(C)NC(=O)N(c2ccc([N+](=O)[O-])c(C(F)(F)F)c2)C1=O
inactive: efficacy [1] 16.8% | outcome [3] | outcome [4] | outcome [5] | outcome [6] | outcome [7] | outcome [8]

O=c1[nH]cc(F)c(=O)[nH]1
inactive: efficacy [1] 26.1% | outcome [2] | outcome [3] | outcome [15] | outcome [5] | outcome [6] | outcome [7] | outcome [8]
44.8%: parasite growth, % of control (lower = inhibition) [12, 16]
42.1%: parasite growth, % of DMSO control [10, 16]
85.2%: growth, % of control [13, 16]

Source: PubChem BioAssay (NCATS)
